# Screens (PubChem)
# Most compounds without a hit are left out; they make up all but 3.6% or so of the library.
# Pf apPOL block = Pf-apPOL DNA polymerase inhibition | Recombinant Pf-apPOL, molecular beacon fluorescence, 1.5 h | inhibition, % at 10 µM | 0.25% of 210,000 active
# mHTT-CaM PPI inh = inhibitors of human mutant huntingtin-calmodulin interaction; P42858; 3.6% of 190,000 active; inhibition, % at 15 µM; AlphaScreen His-mHTT/GST-CaM binding, luminescence; AID 1671202;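 further: 0% = both proteins with DMSO and 100% = one protein alone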
# Numbers without * were called inactive; nt = not tested or not shown; ! = a repeat was not active. No stated cut-off is given here; in the data, active means inhibition above about 50%; inactive means the rest.
SMILES,Pf apPOL block,mHTT-CaM PPI inh
CC1(C)Cc2nc3sc4c(N5CCCCC5)ncnc4c3cc2CO1,-3.7,0.0
Cc1ccc2nc(NC(=O)CSc3ccc(-n4cccn4)nn3)sc2c1,-2.7,-13.3
O=[N+]([O-])c1ccc(COc2ccc(-c3[nH]ncc3-c3nc4ccccc4s3)c(O)c2)cc1,-6.7,99.9*
CN1CCN(c2ccc([N+](=O)[O-])c(-n3nc(-c4ccccc4)c4ccccc4c3=O)c2)CC1,-5.4,55.0*!
Cc1cc(Nc2ccc(Cl)cc2)n2nccc2n1,-4.3,63.5*
O=c1oc2c(-c3ccc([N+](=O)[O-])cc3)cc(O)cc2s1,2.2,8.6
O=C1NC(c2ccc(O)cc2)Nc2sc3c(c21)CCCC3 (stereo not drawn),-0.8,57.0*
Fc1ccc(-c2csc(Nc3ccc(Cl)cc3)n2)cc1,-1.4,97.1*
O=C(Nc1cccc(-c2nc3ncccc3o2)c1)c1ccccc1[N+](=O)[O-],9.8,15.0
CC(=O)c1ccc(NC(=O)N2CC3CC(NS(=O)(=O)c4cccs4)C2C3)cc1 (stereo not drawn),-8.0,6.4
CCOc1ccc(NC(=O)c2ccnc(N3CCNC(c4ccccc4)C3)c2)cc1 (stereo not drawn),-4.0,32.1
Cc1cc(O)c(CN2CCCCC2)c2c1C(=O)C(=Cc1cccnc1)O2,-11.3,3.9
COc1ccccc1OCC(=O)Nc1ncc(Cc2ccccc2Cl)s1,2.2,2.0
CC(=O)N1CCN(c2nc3c(s2)CC(C(=O)Nc2ccc(C)c(Cl)c2)CC3)CC1 (stereo not drawn),-9.1,21.2
Cc1ccc(Cn2c(SCC(=O)Nc3cc(C)[nH]n3)nc3ccsc3c2=O)cc1,21.6,1.0
Cc1cc(OC(=O)c2ccco2)cc2c1C(=O)C(=Cc1ccncc1)O2,-0.6,4.8
COc1ccc(CN2CCN(C(=O)c3ccccc3F)CC2)cn1,0.1,-0.3
Cc1cc(C)c(S(=O)(=O)Nc2ccc3oc(=O)sc3c2)cc1C,1.7,42.0
CCN(CC)c1ccc2cc(C(N)=O)c(=Nc3ccc(C)cc3)oc2c1,2.6,10.0
COc1ccc(/C=c2\sc3nc(-c4ccccc4)nn3c2=O)c(OC)c1,1.4,-1.0
O=C1/C(=C/c2c(Cl)ccc([N+](=O)[O-])c2Cl)Sc2ccccc21,1.7,67.0*
CN(C)c1ccc(Nc2nc(-c3ccncc3)cs2)cc1,-0.7,38.9
O=C(NCc1ccc2c(c1)OCO2)C(=O)NCC1(c2ccc(F)cc2)CC1,-4.4,-18.8
CCN(c1cccc(C)c1)S(=O)(=O)c1ccc2c(c1)CC(C)N2C(C)=O (stereo not drawn),2.1,7.0
CN(C)c1ccc(NC(=O)Nc2cn(C)c3ccccc23)cc1,1.5,55.6*
SMILES,Pf apPOL block,mHTT-CaM PPI inh
CCOc1ccc(CC(=O)N2CCCC2c2cc(C(C)C)on2)cc1 (stereo not drawn),-0.8,8.5
CCCN1C(=O)S/C(=C\c2c(NCC)nc3ccccn3c2=O)C1=O,-18.8,5.0
CCOc1ccc(C2C(=O)N(C3CCCCC3)CC(=O)N2Cc2cccc(OC)c2)cc1OC (stereo not drawn),-6.0,9.0
COc1ccc(NC2=CC(=NS(=O)(=O)c3ccc(Cl)cc3)c3ccccc3C2=O)cc1,0.0,35.0
O=C1C(N2CCCC2)=C(N2CCN(S(=O)(=O)c3ccccc3)CC2)C(=O)c2ccccc21,-4.3,80.0*
COc1ccc(CN2CCC(N3CCN(CCO)CC3)CC2)cc1OC,-5.9,-3.2
CCc1ccc(C2C(C#N)=C(N)N(c3cccc([N+](=O)[O-])c3)C3=C2C(=O)CCC3)s1 (stereo not drawn),-2.2,33.0
CC(C)(Oc1ccc(Cl)cc1)C(=O)NCCSc1c[nH]c2ccccc12,2.7,99.0*
CCOc1ccc(-c2c(C#N)c(N)nc(SCC(=O)c3ccc(OC)cc3)c2C#N)cc1,-23.2,-1.0
O=C(O)c1[nH]c2ccccc2c1CC(=O)N1CCN(c2ccc([N+](=O)[O-])cc2)CC1,-3.1,7.0
COc1ccccc1C(=O)Nc1nc2n(n1)C(c1ccccc1)C=C(c1ccccc1)N2 (stereo not drawn),-3.0,68.0*
Cc1cccc(C(=O)N2CCCC(C(=O)Nc3ccc(CN4CCC(C)CC4)cc3)C2)c1 (stereo not drawn),5.4,28.0
CC1CCCCN1S(=O)(=O)c1ccc2[nH]c(=O)cc(C(=O)NCc3ccccc3Cl)c2c1 (stereo not drawn),35.8,63.0*
Cc1scc2nc(C(=O)NCc3ccc(F)cc3)nc(N(C)C)c12,-15.9,87.2*
CCc1ccc2oc(-c3cccc(NC(=O)c4ccccc4[N+](=O)[O-])c3)nc2c1,-1.2,-0.2
CCOc1cc(/C=C2\SC(=N)NC2=O)ccc1OCc1ccccc1,-5.1,20.0
COc1cc2c(cc1OC)C(C1=NC(C)(C)Cc3ccccc31)=NC(C)(C)C2,-2.1,13.0
O=S(=O)(NCCSc1nc2ccccc2[nH]1)c1ccccc1,-4.8,8.3
COC(=O)C(NC(=O)N1CCCn2nc(-c3ccncc3)cc2C1)c1ccccc1 (stereo not drawn),-2.4,0.3
CSc1cccc(NC(=O)CSc2nnc(-c3ccc(OCC(F)(F)F)nc3)n2-c2ccc(Cl)cc2)c1,1.9,nt
COc1cccc(CNC(=O)C2CCCN(c3cn[nH]c(=O)c3)C2)c1OC (stereo not drawn),-2.4,-1.0
Cc1cc(N2C(=O)c3ccc(C(=O)N4CC=C(c5ccccc5)CC4)cc3C2=O)no1,-2.7,51.0*
COc1cc(CN2CCCCCCC2)cc([N+](=O)[O-])c1O,-6.3,5.3
Cc1cc(C(=O)Nc2nc(-c3ccccn3)cs2)on1,-241.7,99.8*
CCN1c2ccccc2C(=O)NC12CCN(C(=O)Cc1ccccc1)CC2,-1.7,5.9
SMILES,Pf apPOL block,mHTT-CaM PPI inh
Cc1ccc2c(c1)N(c1cccc(Cl)c1F)C=C(C#N)S2(=O)=O,-1.5,-10.1
O=C(Cn1cc([N+](=O)[O-])nc1[N+](=O)[O-])N1CCN(c2ccc(F)cc2)CC1,3.0,9.0
CCCC1Nc2c(C(=O)O)ccc([N+](=O)[O-])c2C2C=CCC12 (stereo not drawn),-1.3,26.0
Nc1ccc(-c2nc3ccc(-c4ccc5nc(-c6ccc(N)cc6)[nH]c5c4)cc3[nH]2)cc1,-3.4,99.5*
CCCCC[C@@H](C)N1C[C@H](COCc2ccccc2)Oc2cc(N3CC[C@@H](N(C)C)C3)ccc2S1(=O)=O,-11.0,-4.0
O=C(C=Cc1ccc([N+](=O)[O-])cc1)c1cc2ccccc2oc1=O,0.9,1.6
Cc1ccc(NC(=O)N2CCn3c(C)ccc3C2C(C)C)cc1C (stereo not drawn),-3.5,5.6
O=C1C=CC(=O)N1c1ccc(-c2nc3ccccc3o2)cc1,-1.9,53.0*
COc1ccc(C=C2Oc3cc(OCC(=O)O)ccc3C2=O)cc1,61.4*,4.0
COc1ccc(C(CC(=O)N2CCCC2)c2c[nH]c3ccccc23)cc1 (stereo not drawn),-7.2,91.2*
Cc1ccc(C)c(S(=O)(=O)N2CCCC(C)(C(=O)NCc3ccc(F)cc3)C2)c1 (stereo not drawn),-1.5,60.6*
O=C1C(N2CCOCC2)=CC(=NS(=O)(=O)c2ccc(Cl)cc2)c2ccccc21,-1.7,64.0*
O=C(Nc1ccc2c(c1)OCO2)N1CCC(N2CCN(Cc3ccc(F)cc3)C2=O)CC1,8.0,4.6
Cc1ccc(CC(=O)N2CCCC2c2cc(C)no2)cc1 (stereo not drawn),-1.1,-1.1
CS(=NC(=O)Nc1ccc(Cl)cc1)c1sc(Cl)c2c1C(=O)CC(C)(C)C2 (stereo not drawn),3.4,nt
O=C1NC(/C=C/c2ccccc2)Nc2sc3c(c21)CCCC3 (stereo not drawn),-5.4,66.0*
O=C(COc1ccc(F)cc1)Nc1nnc(C2CC(=O)N(c3ccc(F)cc3)C2)o1 (stereo not drawn),-1.8,67.7*
Cn1nc(C(=O)NCc2ccccc2)c2c1CCN(C(=O)c1ccc(C#N)cc1)C2,-2.2,20.6
Fc1ccc(CN2CCc3nc(N4CCN(c5ccccc5)CC4)ncc3C2)cc1F,5.1,99.6*
NC(=O)c1cc2cc(Br)ccc2oc1=Nc1ccccc1,0.2,2.0
O=C(NCc1ccc2c(c1)OCO2)N1c2ccccc2Sc2ccccc21,-0.6,15.7
N#CCSc1nc2ccc(N3CCOCC3)cc2c(=O)n1Cc1ccc2c(c1)OCO2,6.0,22.0
COc1cc(OC)cc(C2=NC3(CCCC3)N(C(=O)c3cc(OC)c(OC)c(OC)c3)C2=S)c1,-4.9,51.7*
